FLuc inh = blocks Photinus pyralis firefly luciferase activity. 72,000 compounds, 2.2% hits. Potency, µM (top dose mostly 57.1 µM), hits mostly inhibitors. P08659. purified firefly luciferase, luminescence, 8 min; further: nearly all actives have a fitted effect of over 40% in size
Target sequence (P08659 whole entry, looked up): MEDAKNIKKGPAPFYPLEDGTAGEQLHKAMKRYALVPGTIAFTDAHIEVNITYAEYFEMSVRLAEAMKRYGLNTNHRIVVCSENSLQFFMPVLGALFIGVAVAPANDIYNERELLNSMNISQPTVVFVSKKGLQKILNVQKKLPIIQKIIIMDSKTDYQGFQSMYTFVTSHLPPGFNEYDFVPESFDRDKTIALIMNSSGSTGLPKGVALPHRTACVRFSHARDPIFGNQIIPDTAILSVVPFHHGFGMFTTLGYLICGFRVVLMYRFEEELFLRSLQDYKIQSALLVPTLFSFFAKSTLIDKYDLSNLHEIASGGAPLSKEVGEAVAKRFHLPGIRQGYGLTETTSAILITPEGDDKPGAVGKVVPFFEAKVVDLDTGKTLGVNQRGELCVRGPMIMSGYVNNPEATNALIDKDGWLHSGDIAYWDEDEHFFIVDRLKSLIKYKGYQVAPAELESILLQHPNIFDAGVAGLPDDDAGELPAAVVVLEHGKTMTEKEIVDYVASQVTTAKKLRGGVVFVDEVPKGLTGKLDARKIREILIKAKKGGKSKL
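Substrate buffer containing 10 uM ATP (pH 7.2 imidazole, Mg2+, KCl, detergent, BSA) is dispensed, compound pinned in, then luciferase/luciferin detector mix added. After 8 min at ambient temperature, light output is measured.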
ERK AVP block = blocks ERK signaling stimulated by vasopressin; Potency, µM (doses to about 57.5 µM), most hits filed as inhibitors; AID 995; 72,000 compounds, 0.99% hits; HEK293-V1b, vasopressin-stimulated pERK AlphaScreen; further: nearly all actives have a fitted effect of over 55% in size
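HEK293 cells stably expressing V1b receptor, seeded overnight in 1% FBS, were treated with compounds for 30 min at 37C, then stimulated 5 min with 25 nM vasopressin; phospho-ERK read by AlphaScreen SureFire after lysis.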
HADH2 inh = HADH2 (human) dehydrogenase inhibition. Q99714. Potency, µM (top dose mostly 57.1 µM), most hits filed as inhibitors. 73,000 compounds, 3.4% hits. recombinant HADH2, NADH fluorescence, beta-hydroxybutyryl-CoA; further: nearly all actives have a fitted effect of over 60% in size
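NADH fluorescence (ex 360/em 450 nm) read every 30 s for 4 min; activity taken as last-minus-first time point difference. Enzyme 20 nM, NAD+ 1 mM, beta-hydroxybutyryl-CoA 90 uM, pH 9.0 Tris buffer.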
ALOX15 inhib = blocks human 15-lipoxygenase activity; P16050; purified 15hLO-1, xylenol orange hydroperoxide absorbance; Potency, µM (titrated, usually from 57.1 µM), most hits filed as inhibitors; 74,000 compounds, 1.4% hits; AID 887; further: nearly all actives have a fitted effect of over 55% in size
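Readout: Fe(III)-xylenol orange absorbance, 573-to-405 nm ratio as reaction progress. Enzyme 40 nM purified human 15hLO-1, substrate 50 uM arachidonic acid, 6 min RT after 15 min compound preincubation; Hepes pH 7.5 buffer with Triton X-100.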
HSD17B inh = inhibitors of human HSD17B10 dehydrogenase | Potency, µM (highest dose often 57.1 µM), usual class: inhibitors | 75,000 compounds, 7.6% hits | AID 893 | Q99714 | recombinant HSD17B10, NADH fluorescence kinetic;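 further: the protocol describes HADH2 (HSD17B10) and not the HSD17B4 of the title; nearly all actives have a fitted effect of over 70% in size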
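Enzyme plus compound, 15 min room temperature; substrate mix added (NAD+ 1 mM, beta-hydroxybutyryl-CoA 90 uM final); plates read kinetically for NADH fluorescence. HADH2 was His-tagged, E. coli-derived, 20 nM.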
PK Bst = pyruvate kinase (B. stearothermophilus) modulation. purified pyruvate kinase, luminescence ATP production; ribose 5-phosphate activator present at AC10. Potency, µM. 51,000 compounds, 1.2% hits; in the data active means potency below about 11 µM; inconclusive means mostly about 12 µM to 25 µM;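 the screen sought inhibitors and activators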
Large screens that a line does not name were inactive. Only some compounds are listed: those with a hit (about 11% of all), similar ones and a draw of the others. Unless noted, the call rests on the fitted dose curve; in most records, active means well fitted curve in the direction sought with a large enough effect; inconclusive means small, poorly fitted or top-dose-only effect, or another doubt; inactive means no such curve, though single readings can be large; an effect the other way counts as inactive or inconclusive.

N=C(N)c1ccc(/C=C\c2ccc(C(=N)N)cc2)cc1	HADH2 inh inconclusive, HSD17B inh 4µM (no result: PK Bst)
COc1ccc(-c2cc(C(F)(F)F)nc(SCC(=O)Nc3cc(C)on3)n2)cc1OC	HSD17B inh 31.6µM
Cc1cc2c(C)nc(-c3ccccc3)nc2o1	none
CCOc1ccc(NC(=O)C2CC(=O)N3CCCN=C3S2)cc1 (stereo not given)	none
COc1ccc(Cn2c(=O)[nH]c3cc(C(=O)NCc4ccc5c(c4)OCO5)ccc3c2=O)cc1	none
C/C=C\C[C@H](C)[C@H](O)[C@H]1C(=O)N[C@@H](CC)C(=O)N(C)CC(=O)N(C)[C@@H](CC(C)C)C(=O)N[C@@H](C(C)C)C(=O)N(C)[C@@H](CC(C)C)C(=O)N[C@@H](C)C(=O)N[C@@H](C)C(=O)N(C)[C@@H](CC(C)C)C(=O)N(C)[C@@H](CC(C)C)C(=O)N(C)[C@@H](C(C)C)C(=O)N1C	ALOX15 inhib inconclusive (no result: PK Bst)
CN(C)/C=C1/Sc2ccccc2C1=O	HADH2 inh inconclusive (no result: FLuc inh, ERK AVP block, PK Bst)
CCOc1ccc(NC(=O)c2oc3ccccc3c2NC(=O)C2CC2)cc1	HSD17B inh 32µM
O=C(O)/C=C/c1ccc(/C=C/C(=O)O)cc1	none (no result: FLuc inh, PK Bst)
O=C(c1cc(-c2ccco2)on1)N1CCc2ccccc2C1	HADH2 inh inconclusive, ALOX15 inhib 15.8µM, HSD17B inh 15.8µM
COCC(=O)N(Cc1cc2cc(OC)ccc2[nH]c1=O)c1ccccc1OC	HSD17B inh 25µM
Cc1ccc(C)c(S(=O)(=O)C(C#N)c2nc3ccccc3nc2N2CCOCC2)c1 (stereo not given)	none
COc1ccccc1N(C(=O)c1snc(C(N)=O)c1N)C(C(=O)NC1CCCC1)c1ccco1 (stereo not given)	HSD17B inh 31.6µM
Cc1cc(NC(=O)CSc2ccc3nnc(-c4cccc(F)c4)n3n2)no1	HSD17B inh 31.6µM
c1nc(NCCN2CCOCC2)c2cc(-c3ccoc3)ccc2n1	HSD17B inh inconclusive (no result: PK Bst)
Cc1noc(C)c1-c1ccc2ncnc(NCc3cccs3)c2c1	none (no result: PK Bst)
Cc1ccc2[nH]c3c(NCc4ccco4)ncnc3c2c1	ERK AVP block inconclusive, HADH2 inh 25µM, HSD17B inh 25µM
O=C(O)C(=Cc1ccc(-c2ccccc2)cc1)C(=O)O	none (no result: PK Bst)
[Cu].[O-]/N=C1/C(=[OH+])Nc2ccccc21.[O-]Nc1c(O)[nH]c2ccccc12	none (no result: PK Bst)
COc1ccc(-c2cc(C(=O)N3CCOCC3)no2)cc1OC	none
c1ccc2sc(N3CCN(Cc4ccc5c(c4)OCO5)CC3)nc2c1	none (no result: PK Bst)
CCN(C(=O)c1cc2cc(OC)ccc2oc1=O)c1ccccc1	none
COc1cc(/C=C(/C#N)c2ccc(F)cc2)ccc1OCc1ccc(C(=O)O)o1	HSD17B inh inconclusive
Clc1ccc(-c2cn3c(n2)CCC3)cc1	FLuc inh 13µM, PK Bst inconclusive (no result: ERK AVP block, HADH2 inh, ALOX15 inhib, HSD17B inh)
Fc1cccc2sc(N3CCOCC3)nc12	none
CO[C@H]1COC(=O)C/C=C\[C@H](C)[C@@H](NS(=O)(=O)c2ccc(C)cc2)COC(=O)C/C=C\[C@@H]1C	none (no result: PK Bst)
COc1ccc(-c2ccc(SCC(=O)Nc3cc(C)on3)nn2)cc1OC	FLuc inh 12.6µM
Cc1ccc2[nH]c3c(=O)n(CCCN4CCOCC4)cnc3c2c1	HADH2 inh 6.3µM, HSD17B inh 25µM (no result: PK Bst)
CN1C(=O)c2c(sc3c2CC(C)(C)SC3)N2CCN=C12	ERK AVP block inconclusive, HSD17B inh 32µM
[N-]=[N+]=CC(=O)COC(=O)c1ccccc1	none (no result: PK Bst)
COc1ccccc1C(=O)Nc1ccccn1	FLuc inh 16µM, PK Bst inconclusive
COc1cccc([C@H]2Oc3ccc(OC)cc3/C(=N\O[C@@H]3O[C@H](COC(C)=O)[C@H](OC(C)=O)[C@H](OC(C)=O)[C@H]3OC(C)=O)[C@@H]2O)c1	none (no result: PK Bst)
CCn1nc(NC(=O)c2ccccn2)c2cc3cc(C)ccc3nc21	FLuc inh 7.9µM, HSD17B inh inconclusive (no result: PK Bst)
CN1CCCN=C1/C=C\c1cccs1	none (no result: PK Bst)
CCOc1ccc(-n2c(SCC(=O)NC(C)CC)nc3n[nH]c(C)c3c2=N)cc1 (stereo not given)	HSD17B inh 31.6µM
CCOC(C)(C)C	none (no result: FLuc inh, PK Bst)
C[C@H]1C2=C3C(C[C@H]4C(=O)N(c5ccccc5)C(=O)[C@H]4[C@H]3[C@@]3(Cc4ccccc4)C(=NCCc4c[nH]c5ccccc45)OC(=O)N3C2=O)[C@H]2C(=O)N(c3ccccc3)C(=O)[C@H]21 (stereo not given in full)	none (no result: FLuc inh, HADH2 inh, ALOX15 inhib, PK Bst)
CCCCc1cc(=O)oc2cc(OCC(=O)N(CC)CC)ccc12	HADH2 inh inconclusive, HSD17B inh 20µM (no result: PK Bst)
CCCCCCN(C(=O)CCCCCN1C(=O)NC(C2CCCCC2)C(C(=O)OCc2ccccc2)=C1C)C(C(=O)NCCCC)c1ccc(OCC(=O)OC)c(C(=O)OC)c1 (stereo not given)	ALOX15 inhib inconclusive (no result: FLuc inh, PK Bst)
O=C(Cn1nnc2ccccc21)NCc1ccccc1	HSD17B inh 25.1µM
CN(C)Cc1cc(O)c(O)c(CN(C)C)c1	HADH2 inh 0.5µM, ALOX15 inhib inconclusive (no result: PK Bst)
O=C(CSCc1nc2ccccc2[nH]1)N1CCN(c2cccc(Cl)c2)CC1	ERK AVP block 25µM
O=C(O)[C@@H](O)c1ccc(F)cc1	none (no result: PK Bst)
NN(CC(=O)O)CC(=O)O	none (no result: PK Bst)
N#Cc1c(N2CCCC2)nc(N)c2c(N)nc(N3CCCC3)cc12	none (no result: PK Bst)
OCc1nc2ccccc2n1CCCOc1ccc(Br)cc1	FLuc inh 13µM, ERK AVP block inconclusive, PK Bst inconclusive
CN(C)/C=C1\C(=O)c2ccc(N(C)C)nc2CC1c1ccccc1 (stereo not given)	HADH2 inh 20µM, ALOX15 inhib 5µM, HSD17B inh 13µM
COc1cccc(Nc2ncc3nc(CCc4ccccc4)c(=O)n(C[C@H]4CCCO4)c3n2)c1	none (no result: PK Bst)
Cc1ccc2c(c1)c1c3n2CC(=C2C(=O)OC(C)(C)OC2=O)NC3CCC1 (stereo not given)	HADH2 inh 25.1µM, HSD17B inh inconclusive
Nc1c(S(=O)(=O)O)cc(Nc2cccc(S(N)(=O)=O)c2)c2c1C(=O)c1ccccc1C2=O	ERK AVP block inconclusive, HADH2 inh inconclusive, ALOX15 inhib inconclusive, HSD17B inh 3.2µM (no result: PK Bst)
Cn1c(C(=O)NCCC2=CCCCC2)cc2c(=O)n3ccccc3nc21	HSD17B inh 0.63µM
C=CCc1cccc(C2Nc3ccccc3C(=O)N2O)c1O (stereo not given)	ALOX15 inhib inconclusive
CCCCC(=O)Nc1cccc(-c2nc3ncccc3o2)c1	HADH2 inh inconclusive, HSD17B inh 31.6µM (no result: PK Bst)
Nc1ccc(N(S(=O)(=O)c2ccccc2)S(=O)(=O)c2ccccc2)c(Cl)c1	none (no result: PK Bst)

Screening data from PubChem.
